PMC4336329 (PLoS ONE, 2015)
Screen size: about 310,000 compounds; about 14,000 (4.5%) showed an effect of 50% or more. Effects have a minus sign here. Only a selection was taken, and strong results are over-represented in it overall.

The molecules below were run against human ether-à-go-go-related gene (hERG) potassium channel (human, UniProt Q12809) (assay: primary screen, population patch clamp on CHO cells stably expressing hERG; higher = less effect of the substance).
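Note: peak tail current of the secondary pulse compared with the same well before compound.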

Chain of human ether-à-go-go-related gene (hERG) potassium channel (Q12809 whole entry, looked up): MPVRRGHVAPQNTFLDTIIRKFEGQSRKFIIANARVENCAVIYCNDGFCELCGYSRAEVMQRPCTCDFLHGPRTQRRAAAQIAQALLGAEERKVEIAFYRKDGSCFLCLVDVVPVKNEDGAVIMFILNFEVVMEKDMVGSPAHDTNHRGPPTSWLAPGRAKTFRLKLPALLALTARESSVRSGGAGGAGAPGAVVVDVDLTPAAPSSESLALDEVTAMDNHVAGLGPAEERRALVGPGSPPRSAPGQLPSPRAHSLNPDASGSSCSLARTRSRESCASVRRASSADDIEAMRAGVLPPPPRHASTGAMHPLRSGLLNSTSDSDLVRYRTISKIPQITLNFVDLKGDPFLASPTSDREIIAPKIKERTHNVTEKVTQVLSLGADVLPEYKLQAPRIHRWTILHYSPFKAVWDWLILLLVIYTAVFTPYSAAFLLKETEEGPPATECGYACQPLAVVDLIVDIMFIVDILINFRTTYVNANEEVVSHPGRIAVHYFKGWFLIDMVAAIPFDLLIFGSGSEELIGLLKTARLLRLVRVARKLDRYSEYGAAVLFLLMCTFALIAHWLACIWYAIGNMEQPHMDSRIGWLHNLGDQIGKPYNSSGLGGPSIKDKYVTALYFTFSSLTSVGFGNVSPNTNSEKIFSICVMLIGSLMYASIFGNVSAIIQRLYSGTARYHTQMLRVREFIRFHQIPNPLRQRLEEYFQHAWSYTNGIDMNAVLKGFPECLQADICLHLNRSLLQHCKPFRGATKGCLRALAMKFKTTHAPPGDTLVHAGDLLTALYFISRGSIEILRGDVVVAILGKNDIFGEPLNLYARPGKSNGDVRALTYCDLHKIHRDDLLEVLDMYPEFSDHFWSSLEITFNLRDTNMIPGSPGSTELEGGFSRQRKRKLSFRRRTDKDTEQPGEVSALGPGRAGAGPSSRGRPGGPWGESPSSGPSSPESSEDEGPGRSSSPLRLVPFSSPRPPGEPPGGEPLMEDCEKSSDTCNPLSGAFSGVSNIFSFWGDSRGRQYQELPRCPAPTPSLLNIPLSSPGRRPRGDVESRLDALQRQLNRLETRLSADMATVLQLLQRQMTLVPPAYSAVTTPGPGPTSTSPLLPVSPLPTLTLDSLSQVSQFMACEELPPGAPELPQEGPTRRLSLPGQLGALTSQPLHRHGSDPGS

Row | SMILES | hERG current change (%, negative = inhibition) at 10uM [%]
1 | CCOC(=O)c1ccc(Oc2coc3cc(O)ccc3c2=O)cc1 | 17.6
2 | COc1cc2ncnc(NCc3ccc(F)cc3)c2cc1OC | -52.5
3 | C/C(=N\NC(=O)c1cccc(S(=O)(=O)N2CCOCC2)c1)c1ccc(O)cc1 | 11.4
4 | COc1ccc(CCNC(=O)c2ccc3c(=O)n(Cc4ccco4)c(=S)[nH]c3c2)cc1OC | 17.2
5 | CC1(C)N=C(N)NC(Nc2ccccc2)=N1 | 2.96
6 | O=C(O)C(Cc1ccccc1)N1C(=O)/C(=C/c2ccccc2)SC1=S (stereo not shown) | -0.221
7 | O=C(Nc1cccc(/C=C/c2ccccn2)c1)c1ccc(-n2cncn2)c([N+](=O)[O-])c1 | -24.9
8 | Cc1nc2ccccn2c(=O)c1CCN1CCC(C(=O)c2ccc(F)cc2)CC1 | -73.3
9 | CC1(C)CC(NNCCC#N)=CC(=[N+]2CCCC2)C1.[I-] | 5.87
10 | O=C1Nc2ccc(Br)cc2/C1=C/C(=O)c1ccc2c(c1)OCO2 | 9.53
11 | CCOC(=O)N1CCC(N2C(=O)c3ccccc3C2Nc2cc(C)cc(C)c2)CC1 (stereo not shown) | -21.8
12 | COc1ccc(N2CCN(C(=O)C3CCCN(c4ncnc5c4nc4n5CCCCC4)C3)CC2)cc1 (stereo not shown) | -68.7
13 | O=C(C1CCN(S(=O)(=O)c2ccc(Cl)cc2)CC1)N1CCN(c2ccccn2)CC1 | -64.7
14 | Cc1cc(C(=O)N/N=C/C=C/c2ccc(Br)cc2)n[nH]1 | 9.77
15 | CN(CCCC(=O)NCc1ccc2c(c1)OCO2)S(=O)(=O)c1ccc([N+](=O)[O-])cc1 | -68.1
16 | O=C(NNS(=O)(=O)c1ccccc1)C1CCCCC1 | 6.38
17 | O=C(c1cccs1)N1CCCC(N2CCN(c3ccc(F)cc3)CC2)C1 (stereo not shown) | -65.7
18 | CN(C)c1ccc(NC(=O)Nc2csc3ccccc23)cc1 | 18.4
19 | C=CCNC(=S)N1CCN(c2ncc3c(=O)c(C(=O)O)cn(CC)c3n2)CC1 | 2.8
20 | CC1Cc2nc(SCC(=O)N3CCCC3)n(C)c(=O)c2S1 (stereo not shown) | -7.79
21 | O=C(NN1C(=O)CSC1=S)C(=O)NN1C(=O)CSC1=S | 25.3
22 | C/C(CC(=O)NCc1ccco1)=N\NC(=O)c1ccc([N+](=O)[O-])cc1Cl | 10.5

Row | SMILES | hERG current change (%, negative = inhibition) at 10uM [%]
23 | CCCCN(CCCNC(=O)c1c(C)cc(=O)oc1C)c1ccccc1 | -64.4
24 | O=C(CN1C2CCCC1CC(NC(=O)c1ccccc1)C2)Nc1ccccc1C(F)(F)F (stereo not shown) | 6.14
25 | CCCCn1c(O)c(C(CC)=NCCN2CCOCC2)c(=O)[nH]c1=O | -15.3
26 | Cc1cccn2c(=O)c3cc(C(=O)NC4CCCCC4)c(=N)n(CCN4CCOCC4)c3nc12 | -87
27 | CN(c1ccc(OCC(=O)OCC(=O)Nc2ccc(F)cc2)cc1)S(=O)(=O)c1ccc(Cl)cc1 | -59.2
28 | CC1(C)CC(O)C(C)(C)N1O (stereo not shown) | 3.9
29 | O=C(Cn1cnc2c(nnn2Cc2ccccc2)c1=O)NCc1ccccc1Cl | 5.76
30 | CCOc1ccc(/C(CCC(=O)O)=N/NC(=S)NC(C)C)cc1 | 14.1
31 | CCC(=O)c1ccc(N2CCN(C(=O)c3ccc(Br)cc3)CC2)c(F)c1 | -16
32 | CCN(CC)CC(=O)Nc1ccc(Oc2ccc(NC(=O)CN(CC)CC)cc2)cc1 | 17.1
33 | CCc1nnc(NC(=O)C2CCCN2S(=O)(=O)c2ccccc2)s1 (stereo not shown) | 14.8
34 | CN1CC(C(=O)c2ccc(Cl)cc2)C(c2ccc(N(C)C)cc2)C1 (stereo not shown) | -57.9
35 | COC(=O)Cn1c(=NC(=O)c2cc(OC)c(OC)c(OC)c2)sc2cc(OC)ccc21 | 1.18
36 | Cc1ccsc1C(=O)C1CCCN(Cc2cnc(N)nc2)C1 (stereo not shown) | -4.85
37 | O=C(Cn1cnc2ccccc2c1=O)N1CCN(Cc2ccc3c(c2)OCO3)CC1 | -14
38 | Cl.O=C(NCCN1CCCC1)c1ccc(Br)cc1 | -11.9
39 | CC(=O)N1CC[n+]2c(-c3ccc(Cl)cc3)csc21.[Br-] | -1.19
40 | COc1cccc(NC(=O)CSc2nc3scc(C)c3c(=O)[nH]2)c1 | 10.5
41 | COc1ccc(C)cc1Nc1n[n+](-c2ccccc2)c(-c2c(Cl)cccc2Cl)s1.[Cl-] | -55.9
42 | Cc1cc(C(=O)C(=O)N(C)C)c(C)n1-c1ccc(Cl)c(Cl)c1 | -28.9
43 | O=C(NC1Cc2ccccc2C1)c1cc(COc2ccc(F)cc2Cl)on1 | 13.3
44 | CCCc1ccc(Oc2cc(N3CCOCC3)nc(-c3ccccc3)n2)cc1 | 21.5

Row | SMILES | hERG current change (%, negative = inhibition) at 10uM [%]
45 | CCOC(=O)c1cc2c(=O)n3cccc(C)c3nc2n(Cc2ccco2)c1=NC(=O)c1ccccc1 | -37.2
46 | Cc1ccc(C(=O)C2CN3CCC2CC3)cc1.Cl (stereo not shown) | -37.4
47 | CN(C)CCCN(C(=O)c1cc2ccccc2oc1=O)c1nc2c(F)cccc2s1.Cl | -41.1
48 | N#CC1=C(Nc2ccccc2)SC=C(c2ccc(Br)cc2)N=C1N1CCOCC1 | -64.7
49 | Cc1ccccc1CNC(=O)Cn1cnc(S(=O)(=O)N2CCCC2)c1 | 6.06
50 | COc1ccc(OC)c(S(=O)(=O)N(C)CC(=O)N2CCc3ccccc3C2)c1 | -35.1
51 | COc1cccc(-n2c(SCC(N)=O)nnc2-c2ccncc2)c1 | 16
52 | CCOC(=O)c1cc2occc2n1CCCN1C(=O)c2ccccc2C1=O | -23.5
53 | CCOc1ccc(S(=O)(=O)NCCC(=O)NCC2(N3CCCCC3)CCCCC2)cc1 | -33.2
54 | CNC(=O)c1ccsc1NC(=O)C1CCCN1S(=O)(=O)c1cccs1 (stereo not shown) | 7.6
55 | Cc1nc2ccc(NC(=O)c3nn(CC(C)C)c(=O)c4ccccc34)cc2s1 | -26
56 | CCN(CC)CC(=O)N1c2ccccc2Sc2ccccc21 | 1.42
57 | O=C(O)C(=O)O.c1cncc(CNCCc2ccc3c(c2)OCO3)c1 | 8.84
58 | CCCNc1ncnc2sc(C)c(C)c12 | -1.05
59 | COc1ccc(SCCN2CCN(CC(C)C)CCC2=O)cc1 | -42.9
60 | Cc1cc(Cl)ccc1OCc1cn2cccnc2n1 | -17.5
61 | CC(=O)c1ccc(NS(=O)(=O)c2c(C)cc(C)cc2C)cc1 | 17.9
62 | CCOc1ccc(C(=O)N2CCN(c3cnn(-c4ccccc4)c(=O)c3Cl)CC2)cc1 | -77.8
63 | Cc1nccn1CCN(C)Cc1cn(Cc2ccccc2)nc1-c1ccc2c(c1)OCO2 | -60
64 | CSc1ccc(CN2CCC(CO)(Cc3ccc(Cl)cc3)CC2)cc1 | -81.3
65 | CCOC(=O)c1c(NC(=O)CN2CCCc3ccccc32)sc(C(C)=O)c1C | 5.24
66 | CCOc1ccccc1C(=O)NC1CC2CCCC(C1)N2C1CC1 (stereo not shown) | -19

Row | SMILES | hERG current change (%, negative = inhibition) at 10uM [%]
67 | CCCOc1cccc(C(=O)Nc2cccc(NC(=O)c3ccco3)c2)c1 | -21.8
68 | NC(=O)CCC(=O)N1CCCC(C(=O)c2ccc3c4c(cccc24)CC3)C1 (stereo not shown) | 2.05
69 | COc1cc(OC)c2c(-c3ccccc3)cc(=O)oc2c1C(CC(=O)N1CCOCC1)c1ccc2c(c1)OCO2 (stereo not shown) | 1.51
70 | O=C1CSC(c2cccnc2)N1c1cccc(Cl)c1 (stereo not shown) | -1.13
71 | Cc1ccnc2nc(C(=O)OCC(=O)Nc3ccc4c(c3)OC(F)(F)O4)nn12 | -49.1
72 | CCc1nnc(NS(=O)(=O)c2ccc(N=Cc3c(C)[nH]n(-c4ccc(Cl)cc4)c3=O)cc2)s1 | 17.7
73 | COc1ccc(-c2cnn3c4c(c(C)nc23)CCN4C2CCCC2)cc1OC | 2.7
74 | O=C(NCc1cccc(Br)c1)C1CC2Cn3c(nc4ccccc43)C2N1c1ccccc1 (stereo not shown) | -20.5
75 | O=C(CSC1=NNC(c2ccccn2)S1)Nc1cccc(Cl)c1 (stereo not shown) | 12.6
76 | O=C(CCC1CCCC1)N1CCC(N2CCN(c3ccccc3)CC2)CC1 | -66.6
77 | CCCNS(=O)(=O)c1ccc(OCC(=O)N2CCN(Cc3ccccc3)CC2)cc1 | -28.6
78 | CCn1c(NCc2ccc(N(C)C)cc2)nc2ccccc21 | -41.2
79 | COc1ccc(Nc2cc(C)nc3ccccc23)cc1.Cl | -36.5
80 | COCCN1CCN(C(=O)c2ccc3oc(CCc4ccccc4)nc3c2)CC1 | -30.1
81 | O=C(COC(=O)CCSc1ccccc1)NCc1ccccc1Cl | 22.4
82 | COc1ccc(OC)c(CN2CCC(CNC(=O)Nc3cccc(Cl)c3)CC2)c1 | -60.8
83 | COc1ccc(NC(=O)CC2C(=O)N(c3ccccc3)C(=O)N2CCc2cccs2)cc1 (stereo not shown) | -32.9
84 | COc1cc2cc(CN(CCc3cccc(C)c3)C(=S)NCCCN(C)C)c(=O)[nH]c2cc1OC | -1.74
85 | COC(=O)c1sc(-c2ccc(Cl)cc2)cc1N | -37.1
